In PubChem BioAssay:
Values without a mark were called inactive. For some assays here: Entries with a potency or affinity are not part of this list. The source made the active and inactive calls. Unless noted, the rule behind the calls is not given here.

How the values were obtained:
[1] = antimalarial activity against Dd2 strain (AID 2302;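 active = growth inhibition above 50% at the single 2 µM test dose, taken to imply half-maximal potency below 2 µM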;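 note: 0% = DMSO untreated growth and 100% = chloroquine plus artemisinin killed control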); conditions: P. falciparum Dd2 in RBCs, LDH growth readout, 72 h; at 2 µM; stronger effect = higher value
[2] = human hepatoma cell viability loss – ATP luminescence, cytotoxicity control for P. falciparum antimalarial project, primary screen (AID 2303;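 active = inhibition above 50%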;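 note: 0% = DMSO wells and 100% = digitonin-killed cells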); conditions: HepG2 viability, 24-48 h, at 10 µM, stronger effect = higher value
[3] = target: L-lactate dehydrogenase (Plasmodium falciparum (isolate CDC / Honduras)) (UniProt Q27743); assay: PfLDH activity inhibition – cell lysate, 3D7 strain, counter-screen for P. falciparum growth inhibition project (AID 2304);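 note: 0% = vehicle and 100% = reference inhibitor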; conditions: P. falciparum 3D7 crude extract, LDH APAD/NBT absorbance; at 2 µM; stronger effect = higher value
[4] = inhibition of 3D7 malaria parasite growth – strain 3D7 (AID 2306);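 note: 0% = DMSO wells and 100% = chloroquine plus artemisinin control wells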; conditions: P. falciparum 3D7 erythrocytic growth, LDH absorbance, 72 h; at 2 µM; stronger effect = higher value
[5] = target: Calcium-dependent protein kinase 1 (Plasmodium falciparum (isolate 3D7)) (UniProt P62344); assay: PfCDPK1 kinase inhibitors, biochemical, TCAMS library (AID 1159585; cut-off not given, nearly all actives have IC50 up to about 0.98 µM;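 note: inhibitors leave more ATP so luminescence rises with inhibition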); conditions: recombinant PfCDPK1, Kinase-Glo ATP depletion luminescence
[6] = target: Plasmodium falciparum protein kinase 6 (PK6, PF3D7_1337100) (UniProt Q8IDW1); assay: PfPK6 kinase inhibitors, biochemical, TCAMS library (AID 1159586); conditions: recombinant PfPK6, Kinase-Glo ATP depletion luminescence
[7] = target: Protein kinase 7 (PK7), Plasmodium falciparum 3D7 (PF3D7_0213400) (UniProt Q7YTF7); assay: inhibition of Plasmodium PK7 catalytic activity – biochemical, TCAMS antimalarial set, Kinase-Glo luminescence (AID 1159587); conditions: recombinant PfPK7, Kinase-Glo ATP depletion luminescence
[8] = target: Calcium-dependent protein kinase 4 (Plasmodium falciparum (isolate 3D7)) (UniProt Q8IBS5); assay: PfCDPK4 kinase inhibitors, biochemical, TCAMS library (AID 1159588; cut-off not given, nearly all actives have IC50 up to about 0.91 µM); conditions: recombinant PfCDPK4, Kinase-Glo ATP depletion luminescence
Calcium-dependent protein kinase 4 (Plasmodium falciparum (isolate 3D7)), sequence (Q8IBS5 whole entry, looked up): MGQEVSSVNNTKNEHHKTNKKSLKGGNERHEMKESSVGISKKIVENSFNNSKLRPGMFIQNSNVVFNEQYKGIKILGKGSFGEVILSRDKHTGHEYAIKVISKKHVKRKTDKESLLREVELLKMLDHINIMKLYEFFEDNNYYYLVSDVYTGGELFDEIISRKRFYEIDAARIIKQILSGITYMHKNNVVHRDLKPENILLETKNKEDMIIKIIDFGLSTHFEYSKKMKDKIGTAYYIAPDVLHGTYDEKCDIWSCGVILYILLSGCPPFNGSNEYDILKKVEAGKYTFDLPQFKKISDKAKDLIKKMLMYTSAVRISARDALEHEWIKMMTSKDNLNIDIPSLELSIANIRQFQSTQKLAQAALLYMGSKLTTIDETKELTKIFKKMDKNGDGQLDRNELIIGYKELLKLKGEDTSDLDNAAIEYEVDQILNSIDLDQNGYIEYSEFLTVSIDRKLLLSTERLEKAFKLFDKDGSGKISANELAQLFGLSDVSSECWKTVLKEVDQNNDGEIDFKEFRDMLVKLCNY

L-lactate dehydrogenase (Plasmodium falciparum (isolate CDC / Honduras)), sequence (Q27743 whole entry, looked up): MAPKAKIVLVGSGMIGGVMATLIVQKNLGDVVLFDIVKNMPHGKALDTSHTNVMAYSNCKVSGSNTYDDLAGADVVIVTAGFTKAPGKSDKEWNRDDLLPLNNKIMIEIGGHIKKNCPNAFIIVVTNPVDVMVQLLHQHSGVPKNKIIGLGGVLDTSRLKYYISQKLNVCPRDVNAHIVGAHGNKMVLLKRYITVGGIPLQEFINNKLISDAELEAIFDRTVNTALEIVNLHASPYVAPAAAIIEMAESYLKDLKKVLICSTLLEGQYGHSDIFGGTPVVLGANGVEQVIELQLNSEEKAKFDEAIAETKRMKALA
Protein kinase 7 (PK7), Plasmodium falciparum 3D7 (PF3D7_0213400), sequence (Q7YTF7 1-343): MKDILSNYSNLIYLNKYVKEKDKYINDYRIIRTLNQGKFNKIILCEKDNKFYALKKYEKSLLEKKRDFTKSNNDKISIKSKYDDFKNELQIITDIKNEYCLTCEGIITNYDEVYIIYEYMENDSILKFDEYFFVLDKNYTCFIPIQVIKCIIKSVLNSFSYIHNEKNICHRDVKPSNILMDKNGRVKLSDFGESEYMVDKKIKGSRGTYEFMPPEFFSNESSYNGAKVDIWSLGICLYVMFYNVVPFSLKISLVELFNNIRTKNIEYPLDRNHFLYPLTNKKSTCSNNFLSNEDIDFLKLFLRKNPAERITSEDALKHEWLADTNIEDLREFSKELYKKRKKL
Calcium-dependent protein kinase 1 (Plasmodium falciparum (isolate 3D7)), sequence (P62344 whole entry, looked up): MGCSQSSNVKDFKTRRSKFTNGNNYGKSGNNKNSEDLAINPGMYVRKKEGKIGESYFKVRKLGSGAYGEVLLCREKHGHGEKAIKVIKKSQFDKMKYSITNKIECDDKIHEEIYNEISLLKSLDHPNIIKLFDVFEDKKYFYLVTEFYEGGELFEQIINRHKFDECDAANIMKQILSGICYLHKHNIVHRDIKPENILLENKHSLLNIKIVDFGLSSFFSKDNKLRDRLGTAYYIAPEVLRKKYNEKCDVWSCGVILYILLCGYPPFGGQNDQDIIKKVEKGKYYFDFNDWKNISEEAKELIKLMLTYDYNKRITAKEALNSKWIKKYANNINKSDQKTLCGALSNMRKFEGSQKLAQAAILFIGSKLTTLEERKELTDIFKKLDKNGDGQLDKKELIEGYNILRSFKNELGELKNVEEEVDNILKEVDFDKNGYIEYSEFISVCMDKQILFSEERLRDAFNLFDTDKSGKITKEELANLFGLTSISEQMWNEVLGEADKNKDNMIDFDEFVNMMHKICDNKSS
Plasmodium falciparum protein kinase 6 (PK6, PF3D7_1337100), sequence (Q8IDW1 1-305): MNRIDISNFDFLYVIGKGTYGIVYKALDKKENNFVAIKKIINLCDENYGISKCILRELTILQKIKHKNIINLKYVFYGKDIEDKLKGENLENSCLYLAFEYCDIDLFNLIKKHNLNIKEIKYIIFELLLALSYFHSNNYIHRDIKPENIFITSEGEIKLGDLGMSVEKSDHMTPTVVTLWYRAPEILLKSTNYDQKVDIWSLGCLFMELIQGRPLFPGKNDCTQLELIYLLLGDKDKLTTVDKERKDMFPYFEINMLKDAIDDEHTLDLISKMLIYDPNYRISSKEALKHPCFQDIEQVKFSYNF

Compound | growth inhibition [1] | inhibition [2] | inhibition [3] [%] | growth inhibition [4] | outcome [5] | outcome [6] | outcome [7] | outcome [8]
CCOCc1cn(CC(=O)c2ccc(-c3ccccc3)cc2)c(C)nc1=N | 72% (active) | 13% | 5 | 93% (active) | inactive | inactive | inactive | inactive
COc1cc2[nH]c(-c3ccc(O)cc3)c(C)c(=O)c2c(OC)c1OC | 94% (active) | 1% | 0 | 100% (active) | inactive | inactive | inactive | inactive
COc1cc(C(=O)N2CCOC(CCN3CC[C@@H]4c5ccccc5C[C@@H]43)(c3ccc(Cl)c(Cl)c3)C2)cc(OC)c1OC (stereo not given in full) | 82% (active) | 32% | 1 | 88% (active) | inactive | inactive | inactive | inactive
O=C(Nc1cccc(-c2ccc(-c3nc4ccc(C(F)(F)F)cc4[nH]3)s2)c1)c1cnc[nH]1 | 36% | 55% (active) | -3 | 89% (active) | inactive | inactive | inactive | inactive
COc1cc(C(=O)N2CCOC(CCN3CCC(c4ccc(Cl)cc4)CC3)(c3ccc(Cl)c(Cl)c3)C2)cc(OC)c1OC (stereo not given) | 80% (active) | 44% | 6 | 91% (active) | inactive | inactive | inactive | inactive
CC(C)CCn1c(Sc2ccc(C#N)c([N+](=O)[O-])c2)nnc1-c1ccccc1Cl | 38% | 20% | 3 | 93% (active) | inactive | inactive | inactive | inactive
Cc1[nH]c(C)c(-c2ccc(-c3ccc(F)cc3)nc2)c(=O)c1Br | 96% (active) | 15% | 0 | 97% (active) | inactive | inactive | inactive | inactive
O=C(Nc1ccc(OC2CCN(Cc3ccsc3)C2)c(Cl)c1)c1ccc(F)cc1 (stereo not given) | 73% (active) | -3% | -8 | 89% (active) | inactive | inactive | inactive | inactive
O=C(Nc1cccc(CN2CCN(C(=O)c3cccs3)CC2)c1)c1cccs1 | 91% (active) | -2% | 3 | 95% (active) | inactive | inactive | inactive | inactive
CCCNCc1ccc(-c2ccc(CN(C(=O)c3nn(-c4ccccc4)nc3C)C3CCOCC3)cc2)nc1 | -6% | 14% | 4 | 98% (active) | inactive | inactive | inactive | inactive
O=C(/C=C/c1ccc(Cl)c(Cl)c1)NCCCCCCN1CCCN(C(=O)Nc2ccc(Cl)c(C(F)(F)F)c2)CC1 | 24% | 25% | -4 | 101% (active) | inactive | inactive | inactive | inactive
COc1ccc(CCN(C)CCCOc2ccc(NC(=O)COc3cccc4sc5ccccc5c(=O)c34)cc2)cc1OC | 90% (active) | 99% (active) | 1 | 94% (active) | inactive | inactive | inactive | inactive
Cc1cc(=O)c2cc(Oc3ccc(OC(F)(F)F)cc3)ccc2[nH]1 | 71% (active) | 20% | -2 | 86% (active) | inactive | inactive | inactive | inactive
COc1ccc(C2CC(c3ccccc3O)=NN2C(=O)c2ccco2)cc1OC (stereo not given) | 68% (active) | 11% | 1 | 96% (active) | inactive | inactive | inactive | inactive
Cc1cc(OCCCN2CCC(NS(=O)(=O)c3ccc(Cl)c(Cl)c3)C2)c2ccccc2n1 (stereo not given) | 37% | 28% | 1 | 87% (active) | inactive | inactive | inactive | inactive
O=C(NCCCN1CCOCC1)c1csc(Nc2ccc(Cl)c(Cl)c2)n1 | 23% | 5% | 2 | 92% (active) | inactive | inactive | inactive | inactive
O=C(Nc1ccc(Cl)cc1)Nc1cccc(-c2cccc(-c3nc4ccccc4[nH]3)c2)c1 | 56% (active) | 70% (active) | 0 | 100% (active) | inactive | inactive | inactive | inactive
COc1cccc2cc(C(=O)N[C@@H](CC(C)C)C(=O)N[C@H](/C=N/NC(=O)N3CCN(C)CC3)CCc3ccccc3)oc12 | 73% (active) | 1% | 4 | 85% (active) | inactive | inactive | inactive | inactive
O=C(C=Cc1ccc(Cl)c(Cl)c1)NCCCCCN1CCC(CCNS(=O)(=O)c2ccc(Br)cc2)CC1 | -1% | 58% (active) | 5 | 91% (active) | inactive | inactive | inactive | inactive
CC1(C)N=C(N)N=C(N)N1OCCCOc1ccc([N+](=O)[O-])cc1 | 80% (active) | 68% (active) | 0 | 94% (active) | inactive | inactive | inactive | inactive

Compound | growth inhibition [1] | inhibition [2] | inhibition [3] [%] | growth inhibition [4] | outcome [5] | outcome [6] | outcome [7] | outcome [8]
COc1ccc2c(c1)CCCC2C(C)NCC(O)c1cccc(C(F)(F)F)c1 (stereo not given) | 99% (active) | 3% | -3 | 99% (active) | inactive | inactive | inactive | inactive
CN1CCC(c2nc(N)no2)C1 (stereo not given) | 2% | 15% | 0 | 95% (active) | inactive | inactive | inactive | inactive
Cc1ccc(N/C(N)=N/c2ncccc2OCc2c(F)cccc2Cl)cc1 | 54% (active) | 78% (active) | -2 | 86% (active) | inactive | inactive | inactive | inactive
O=C(Nc1cccc(CN2CCN(Cc3ccc(O)cc3)CC2)c1)c1ccc(-c2ccccc2)cc1 | 67% (active) | 40% | 1 | 101% (active) | inactive | inactive | inactive | inactive
O=C(CCc1cnc[nH]1)Nc1ccc(-c2ccc(-c3nc4ccc(F)cc4[nH]3)cc2)cc1 | 58% (active) | 26% | -1 | 99% (active) | inactive | inactive | inactive | inactive
COc1ccc([N+](=O)[O-])cc1N(Cc1ccccc1-c1ccccc1)S(=O)(=O)c1ccc(C(F)(F)F)cc1 | 66% (active) | 3% | -2 | 96% (active) | inactive | inactive | inactive | inactive
CNCc1ccc2nc(-c3coc(Cc4cc(Cl)ccc4OCC(C)C)n3)[nH]c2c1 | 95% (active) | 34% | 2 | 101% (active) | inactive | inactive | inactive | inactive
CCN(CC)C(=S)N=Nc1c(O)[nH]c2c(C)cccc12 | 69% (active) | 28% | 3 | 94% (active) | inactive | inactive | inactive | inactive
O=C(NC1CC1)c1ccc(Cn2c(SCc3cccc([N+](=O)[O-])c3)nc3ccccc3c2=O)cc1 | 65% (active) | 12% | 1 | 91% (active) | inactive | inactive | inactive | inactive
O=C(NC1CC1)c1ccc(N2CCCCN2CCc2ccccc2)c(C(F)(F)F)c1 | 84% (active) | -9% | -4 | 98% (active) | inactive | inactive | inactive | inactive
CCOc1ccc2c(NN=Cc3cccc(OC)c3OC)cc(C)nc2c1 | 85% (active) | 4% | 3 | 102% (active) | inactive | inactive | inactive | inactive
Cc1c(C)n(C2CCCCC2)c2ncnc(OC3CCN(CC(=O)N4CCCC4)CC3)c12 | 59% (active) | 31% | -4 | 95% (active) | inactive | inactive | inactive | inactive
COCCN1CCC(N(Cc2ccc(-c3ccc(OC(F)(F)F)cc3)cc2)C(=O)Cn2c(CCc3cccc(F)c3F)cc(=O)c3ccccc32)CC1 | 92% (active) | 100% (active) | -10 | 96% (active) | inactive | inactive | inactive | inactive
CCOc1ccccc1[C@H]1[C@H](C(=O)C(C)(C)C)N2c3ccc(Br)cc3C=CC2C12C(=O)c1ccccc1C2=O (stereo not given in full) | 94% (active) | 17% | 1 | 95% (active) | inactive | inactive | inactive | inactive
Cc1cc(N2CCCN(CC3CCCCC3)CC2)nc(Nc2ccc(Br)cc2)n1 | 54% (active) | 24% | -1 | 95% (active) | inactive | inactive | inactive | inactive
CC(C)(C)c1ccc2oc(=O)n(C3CCN(C(=O)c4ccc([N+](=O)[O-])o4)CC3)c2c1 | 87% (active) | -8% | -2 | 94% (active) | inactive | inactive | inactive | inactive
CS(=O)(=O)c1ccc(Nc2ncc(-c3ccc(S(C)(=O)=O)cc3)c(OCC(F)(F)F)n2)cc1 | 98% (active) | -7% | -3 | 97% (active) | inactive | inactive | inactive | inactive
NC(N)=NN=CC(=O)Nc1ccc(Cl)c(C(F)(F)F)c1 | 0% | -6% | 0 | 100% (active) | inactive | inactive | inactive | inactive
CCc1ccccc1NC(=O)CN1CCN(c2ncnc3scc(-c4ccc(F)cc4)c23)CC1 | 62% (active) | 6% | -2 | 83% (active) | inactive | inactive | inactive | inactive
NC(N)=NCCN(Cc1ccccc1)c1ccc(Cl)cc1 | 99% (active) | -7% | -3 | 100% (active) | inactive | inactive | inactive | inactive
